Measured values published in the supplement of paper PMC12669032.
“And” between values parts separate entries of the source, which are not always exact repeats. Equal values may be shown once. Unmarked numbers belong to inactive results.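 Rule for the calls: active = AUC reduced over 20% with Padj below 0.05 in at least 2 of 3 replicates; inactive = otherwise.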

Tested on: Odoribacter splanchnicus
Assay: growth AUC relative to DMSO control (median of replicates) (fraction); higher = more growth (less inhibition), active = hit call of the paper
Conditions: 20 µM; 24 h
How it was run: (§1)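 For each compound at 20 µM (1% DMSO), gut bacterial monocultures seeded at OD600 0.05 grew anaerobically in mGAM at 37 °C in round-bottom 96-well plates. Hourly OD600 readings over 24 h gave growth curves whose minimum OD was set to 0. Area under these curves was normalised to the plate median of solvent-only wells, or to row and column medians on the industrial chemical plate. Values are medians of three biological replicates grown on separate days.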

SMILES | growth AUC
Cc1cccc(C)c1N | 1.03
C=CCOC(=O)C(C)(C)OC(=O)c1cc(-n2c(=O)cc(C(F)(F)F)n(C)c2=O)ccc1Cl | 0.913
CCOP(=O)(NC(C)C)Oc1ccc(S(C)(=O)=O)c(C)c1 (stereo not drawn) | 1.05
Cc1cc(OC(=O)N(C)C)nn1C(=O)N(C)C | 0.935
CCCCCCCCSC(=O)Oc1cc(Cl)nnc1-c1ccccc1 | 0.905
CC1(C(=O)Nc2ccc(O)c(Cl)c2Cl)CCCCC1 | 0.907
CC(Oc1ccc(Oc2ccc(Cl)cc2Cl)cc1)C(=O)O (racemic) | 1.09
C[Si](Cn1cncn1)(c1ccc(F)cc1)c1ccc(F)cc1 | 0.925
CN(C)C1CSSSC1.O=C(O)C(=O)O | 0.962
COP(=S)(OC)SCn1nnc2ccccc2c1=O | 0.902
CCSC(=O)N1CCCCCC1 | 0.947
O=C(O)c1c(Cl)ccc2cc(Cl)cnc12 | 0.988
CCCSP(=S)(OCC)Oc1ccc(SC)cc1 (stereo not drawn) | 1.07
Cc1cc(C(F)(C(F)(F)F)C(F)(F)F)ccc1NC(=O)c1cccc(I)c1C(=O)NC(C)(C)CS(C)(=O)=O | 0.994
Cc1cc(Cl)ccc1O | 1.07
COc1cc(OC)nc(NC(=O)NS(=O)(=O)c2ncccc2C(=O)N(C)C)n1 | 1.03
Cc1cccc2sc3nncn3c12 | 1.03
CCC(C)c1cc([N+](=O)[O-])cc([N+](=O)[O-])c1O (stereo not drawn) | 0.799 (active)
CCOP(=S)(OCC)SCSC(C)(C)C | 1.06
CCNc1nc(Cl)nc(NC(C)(C)C#N)n1 | 0.985

SMILES | growth AUC
Cc1ccccc1C(=O)Nc1cccc(OC(C)C)c1 | 1.03
N#CN=C1SCCN1Cc1ccc(Cl)nc1 | 1.02
COP(=O)(OC)Oc1ccc(S(C)=O)c(C)c1 (stereo not drawn) | 1.02
COCC(=O)N(c1c(C)cccc1C)[C@H](C)C(=O)OC | 1.03
CC(=NC#N)N(C)Cc1ccc(Cl)nc1 | 1.04 and 1.02
CC1(C)C(C(=O)OC(C#N)c2cccc(Oc3ccccc3)c2)C1(C)C (stereo not drawn) | 0.959
CNC(=O)Oc1cc(C)c(N(C)C)c(C)c1 | 1.08
CN(C)C(=S)SSC(=S)N(C)C | 0.0343 (active)
CCOP(=S)(OCC)SCn1nnc2ccccc2c1=O | 0.926
[CH3][Hg][Cl] | 0.684 (active)
CCCCc1c(C)nc(NCC)nc1OS(=O)(=O)N(C)C | 0.891
CC1(C)[C@H](/C=C(\Cl)C(F)(F)F)[C@@H]1C(=O)O[C@@H](C#N)c1cccc(Oc2ccccc2)c1 | 1
CCCN(CCOc1c(Cl)cc(Cl)cc1Cl)C(=O)n1ccnc1 | 0.94
CCOP(=S)(OCC)Oc1cc(Cl)c(Br)cc1Cl | 0.968
C/C(=N\NC(=O)Nc1cc(F)cc(F)c1)c1ncccc1C(=O)[O-].[Na+] | 1.07
C1=Cc2cccc3cccc1c23 | 0.99
CCc1ccc(C(=O)NN(C(=O)c2cc(C)cc(C)c2)C(C)(C)C)cc1 | 0.926
C#CCOc1ccc(CCNC(=O)C(OCC#C)c2ccc(Cl)cc2)cc1OC (stereo not drawn) | 1.03
COC(=O)c1ccccc1S(=O)(=O)NC(=O)Nc1nc(C)nc(OC)n1 | 1.07

Tested on: Parabacteroides distasonis
Assay: as above
Conditions: 20 µM; 24 h
How it was run: as §1

SMILES | growth AUC
Cc1cccc(C)c1N | 1.01
C=CCOC(=O)C(C)(C)OC(=O)c1cc(-n2c(=O)cc(C(F)(F)F)n(C)c2=O)ccc1Cl | 0.811
CCOP(=O)(NC(C)C)Oc1ccc(S(C)(=O)=O)c(C)c1 (stereo not drawn) | 1.06
Cc1cc(OC(=O)N(C)C)nn1C(=O)N(C)C | 1.11
CCCCCCCCSC(=O)Oc1cc(Cl)nnc1-c1ccccc1 | 0.99
CC1(C(=O)Nc2ccc(O)c(Cl)c2Cl)CCCCC1 | 1.05
CC(Oc1ccc(Oc2ccc(Cl)cc2Cl)cc1)C(=O)O (racemic) | 1.06
C[Si](Cn1cncn1)(c1ccc(F)cc1)c1ccc(F)cc1 | 0.915
CN(C)C1CSSSC1.O=C(O)C(=O)O | 1.04
COP(=S)(OC)SCn1nnc2ccccc2c1=O | 0.787
CCSC(=O)N1CCCCCC1 | 0.997
O=C(O)c1c(Cl)ccc2cc(Cl)cnc12 | 0.986
CCCSP(=S)(OCC)Oc1ccc(SC)cc1 (stereo not drawn) | 0.98
Cc1cc(C(F)(C(F)(F)F)C(F)(F)F)ccc1NC(=O)c1cccc(I)c1C(=O)NC(C)(C)CS(C)(=O)=O | 0.795
Cc1cc(Cl)ccc1O | 1.02
COc1cc(OC)nc(NC(=O)NS(=O)(=O)c2ncccc2C(=O)N(C)C)n1 | 1.02
Cc1cccc2sc3nncn3c12 | 0.991
CCC(C)c1cc([N+](=O)[O-])cc([N+](=O)[O-])c1O (stereo not drawn) | 0.841
CCOP(=S)(OCC)SCSC(C)(C)C | 0.955
CCNc1nc(Cl)nc(NC(C)(C)C#N)n1 | 1

SMILES | growth AUC
Cc1ccccc1C(=O)Nc1cccc(OC(C)C)c1 | 1.04
N#CN=C1SCCN1Cc1ccc(Cl)nc1 | 1.03
COP(=O)(OC)Oc1ccc(S(C)=O)c(C)c1 (stereo not drawn) | 1.01
COCC(=O)N(c1c(C)cccc1C)[C@H](C)C(=O)OC | 1.05
CC(=NC#N)N(C)Cc1ccc(Cl)nc1 | 1.02 and 1
CC1(C)C(C(=O)OC(C#N)c2cccc(Oc3ccccc3)c2)C1(C)C (stereo not drawn) | 1.15
CNC(=O)Oc1cc(C)c(N(C)C)c(C)c1 | 0.988
CN(C)C(=S)SSC(=S)N(C)C | 0.928
CCOP(=S)(OCC)SCn1nnc2ccccc2c1=O | 0.707 (active)
[CH3][Hg][Cl] | 0.918
CCCCc1c(C)nc(NCC)nc1OS(=O)(=O)N(C)C | 0.598 (active)
CC1(C)[C@H](/C=C(\Cl)C(F)(F)F)[C@@H]1C(=O)O[C@@H](C#N)c1cccc(Oc2ccccc2)c1 | 0.985
CCCN(CCOc1c(Cl)cc(Cl)cc1Cl)C(=O)n1ccnc1 | 0.871
CCOP(=S)(OCC)Oc1cc(Cl)c(Br)cc1Cl | 0.891
C/C(=N\NC(=O)Nc1cc(F)cc(F)c1)c1ncccc1C(=O)[O-].[Na+] | 0.875
C1=Cc2cccc3cccc1c23 | 0.889
CCc1ccc(C(=O)NN(C(=O)c2cc(C)cc(C)c2)C(C)(C)C)cc1 | 1.03
C#CCOc1ccc(CCNC(=O)C(OCC#C)c2ccc(Cl)cc2)cc1OC (stereo not drawn) | 0.689 (active)
COC(=O)c1ccccc1S(=O)(=O)NC(=O)Nc1nc(C)nc(OC)n1 | 0.977
